Test results published in the supplement of paper PMC10849652.
The full data set covers some 7,900 targets. This sample favours those with a hit. About 0.6% of all pairs of compound and target were hits.

Tests used:
Assay in all cases: log2 fold change, soluble protein after heating vs DMSO (PISA); higher = thermal stabilisation; K562 cells, 10 uM, 30 min; active = over 0.2 and 3.5 SD of the protein, either way, in both replicates (recomputed)
[1] = compound: CC1=C(C=C(C=C1)NC(=O)C2=CC(=CC=C2)C(C)(C)C#N)NC3=CC4=C(C=C3)N=CN(C4=O)C
How it was run: (§1)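 K562 cells at 2×10^6 cells/mL were given 10 μM compound for 30 min. Aliquots then went through 3 min of heating across 48°C-58°C, were pooled, and were extracted in PBS with 0.5% NP-40 at 4°C, and the supernatant after 21,000xg for 90 min was quantified by TMTpro 16plex LC-MS/MS with channel sums equalised. Thermal stability relative to control samples, from duplicates, is given as log2 fold change.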

[2] = compound: CC1=C(C=C(C=C1)NC(=O)C2=CC(=CC=C2)N(C)C)NC(=O)C3=CC=C(C=C3)O
How it was run: as §1

[3] = compound: CC1=CC=C(C=C1)SC2=C3C=C(SC3=CN=C2)C(=O)N
How it was run: as §1

[4] = compound: CC1=NC(=CC=C1)C2=C(N=C(N2)C(C)(C)C)C3=CC4=NC=CN=C4C=C3
How it was run: as §1

Nexturastat A = compound: CCCCN(Cc1ccc(C(=O)NO)cc1)C(=O)Nc1ccccc1 [Nexturastat A]
How it was run: as §1

vemurafenib = compound: CCCS(=O)(=O)Nc1ccc(F)c(C(=O)c2c[nH]c3ncc(-c4ccc(Cl)cc4)cc23)c1F [vemurafenib]
How it was run: as §1

[5] = compound: CCCS(=O)(=O)Nc1ccc(F)c(C(=O)c2c[nH]c3ncc(Cl)cc23)c1F
How it was run: as §1

[6] = compound: CCCc1cc(C)[nH]c(=O)c1CNC(=O)c1cc(-c2ccnc(N3CCN(C)CC3)c2)cc2c1cnn2C(C)C
How it was run: as §1

givinostat = compound: CCN(CC)Cc1ccc2cc(COC(=O)Nc3ccc(C(=O)NO)cc3)ccc2c1 [givinostat]
How it was run: as §1

barasertib = compound: CCN(CCCOc1ccc2c(Nc3cc(CC(=O)Nc4cccc(F)c4)[nH]n3)ncnc2c1)CCOP(=O)(O)O [barasertib]
How it was run: as §1

[7] = compound: CC[C@@H]1C(=O)N(C)c2cnc(Nc3ccc(C(=O)NC4CCN(C)CC4)cc3OC)nc2N1C1CCCC1
How it was run: as §1

volasertib = compound: CC[C@@H]1C(=O)N(C)c2cnc(Nc3ccc(C(=O)N[C@H]4CC[C@H](N5CCN(CC6CC6)CC5)CC4)cc3OC)nc2N1C(C)C [volasertib]
How it was run: as §1

[8] = compound: CC[C@H](C)N1C=C(C2=C(C=C(C=C21)C3=CN=C(C=C3)N4CCNCC4)C(=O)NCC5=C(C=C(NC5=O)C)C)C
How it was run: as §1

epoxomicin = compound: CC[C@H](C)[C@@H](C(=O)N[C@@H]([C@@H](C)O)C(=O)N[C@@H](CC(C)C)C(=O)[C@]1(CO1)C)NC(=O)[C@H]([C@@H](C)CC)N(C)C(=O)C [epoxomicin]
How it was run: as §1

[9] = compound: CCn1c(C(=O)N(C2CC2)C2CC2)cc2c3c(ncn3C)c(Nc3cc(C)n(C)n3)nc21
How it was run: as §1

[10] = compound: CCn1cc(-c2ccnc3[nH]c(-c4cccc(CN(C)C)c4)cc23)c(-c2ccc(NC(=O)N(C)C)cc2)n1
How it was run: as §1

[11] = compound: CN(C)CC(=O)Nc1ccc2[nH]c(=O)c3ccccc3c2c1
How it was run: as §1

rosiglitazone = compound: CN(CCOC1=CC=C(C=C1)C[C@H]2C(=O)NC(=O)S2)C3=CC=CC=N3 (racemic) [rosiglitazone]
How it was run: as §1

[12] = compound: CN1C2=C(C3=C1C(=O)N(N=C3)CC4=CC(=CC=C4)N)SC(=C2)S(=O)C
How it was run: as §1

[13] = compound: CN1CCC(CNc2ccc3ncc(-c4cccc(OC(F)(F)F)c4)n3n2)CC1
How it was run: as §1

Measured: log2 fold change

COX20 isoform 2 (UniProt Q5RI15)
Sequence of UniProt Q5RI15 (Q5RI15 whole entry, looked up): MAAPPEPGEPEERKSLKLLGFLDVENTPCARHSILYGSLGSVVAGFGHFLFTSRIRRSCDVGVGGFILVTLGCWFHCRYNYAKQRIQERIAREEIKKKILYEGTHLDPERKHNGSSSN
active: [10] 0.294
inactive: [1] 0.035 | [2] -0.041 | [3] 0.102 | [4] 0.036 | Nexturastat A -0.038 | vemurafenib -0.036 | [5] -0.041 | [6] 0.069 | givinostat -0.04 | barasertib -0.03 | [7] -0.019 | volasertib 0.077 | [8] -0.01 | epoxomicin 0 | [9] 0.004 | [11] -0.038 | rosiglitazone 0.005 | [12] 0.002 | [13] 0.081

CIZ1 (UniProt Q9ULV3)
inactive: [1] -0.02 | [2] -0.027 | [3] -0.022 | [4] 0.059 | Nexturastat A 0.011 | vemurafenib -0.018 | [5] -0.007 | [6] -0.033 | givinostat 0.017 | barasertib 0.001 | [7] 0.071 | volasertib -0.022 | [8] 0.046 | epoxomicin 0.086 | [9] -0.008 | [10] 0.017 | [11] -0.011 | rosiglitazone -0.034 | [12] 0.015 | [13] -0.035

CDKN2AIP (UniProt Q9NXV6)
Sequence of UniProt Q9NXV6 (Q9NXV6 whole entry, looked up): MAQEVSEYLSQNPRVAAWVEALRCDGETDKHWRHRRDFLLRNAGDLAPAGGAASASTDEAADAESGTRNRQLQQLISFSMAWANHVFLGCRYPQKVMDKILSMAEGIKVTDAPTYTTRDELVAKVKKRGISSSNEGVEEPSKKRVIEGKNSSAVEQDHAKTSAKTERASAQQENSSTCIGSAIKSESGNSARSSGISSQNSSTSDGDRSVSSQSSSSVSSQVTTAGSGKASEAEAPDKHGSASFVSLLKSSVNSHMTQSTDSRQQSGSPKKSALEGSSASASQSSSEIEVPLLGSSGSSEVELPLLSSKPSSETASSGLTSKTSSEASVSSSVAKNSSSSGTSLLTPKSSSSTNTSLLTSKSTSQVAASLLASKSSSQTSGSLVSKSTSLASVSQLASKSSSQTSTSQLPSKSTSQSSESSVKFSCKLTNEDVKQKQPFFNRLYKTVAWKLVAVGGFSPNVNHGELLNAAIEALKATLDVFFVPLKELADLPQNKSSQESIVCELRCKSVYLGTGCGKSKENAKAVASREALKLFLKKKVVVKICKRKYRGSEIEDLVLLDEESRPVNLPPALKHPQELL
inactive: [1] 0.046 | [2] -0.01 | [3] -0.076 | [4] 0.008 | Nexturastat A 0.052 | vemurafenib 0.043 | [5] -0.053 | [6] 0.023 | givinostat 0.012 | barasertib -0.017 | [7] 0.096 | volasertib 0.057 | [8] -0.001 | epoxomicin 0.095 | [9] -0.017 | [10] 0.008 | [11] 0.046 | rosiglitazone 0.025 | [12] 0.03 | [13] 0.094

CDK12 (UniProt Q9NYV4)
Sequence of UniProt Q9NYV4 (Q9NYV4 whole entry, looked up): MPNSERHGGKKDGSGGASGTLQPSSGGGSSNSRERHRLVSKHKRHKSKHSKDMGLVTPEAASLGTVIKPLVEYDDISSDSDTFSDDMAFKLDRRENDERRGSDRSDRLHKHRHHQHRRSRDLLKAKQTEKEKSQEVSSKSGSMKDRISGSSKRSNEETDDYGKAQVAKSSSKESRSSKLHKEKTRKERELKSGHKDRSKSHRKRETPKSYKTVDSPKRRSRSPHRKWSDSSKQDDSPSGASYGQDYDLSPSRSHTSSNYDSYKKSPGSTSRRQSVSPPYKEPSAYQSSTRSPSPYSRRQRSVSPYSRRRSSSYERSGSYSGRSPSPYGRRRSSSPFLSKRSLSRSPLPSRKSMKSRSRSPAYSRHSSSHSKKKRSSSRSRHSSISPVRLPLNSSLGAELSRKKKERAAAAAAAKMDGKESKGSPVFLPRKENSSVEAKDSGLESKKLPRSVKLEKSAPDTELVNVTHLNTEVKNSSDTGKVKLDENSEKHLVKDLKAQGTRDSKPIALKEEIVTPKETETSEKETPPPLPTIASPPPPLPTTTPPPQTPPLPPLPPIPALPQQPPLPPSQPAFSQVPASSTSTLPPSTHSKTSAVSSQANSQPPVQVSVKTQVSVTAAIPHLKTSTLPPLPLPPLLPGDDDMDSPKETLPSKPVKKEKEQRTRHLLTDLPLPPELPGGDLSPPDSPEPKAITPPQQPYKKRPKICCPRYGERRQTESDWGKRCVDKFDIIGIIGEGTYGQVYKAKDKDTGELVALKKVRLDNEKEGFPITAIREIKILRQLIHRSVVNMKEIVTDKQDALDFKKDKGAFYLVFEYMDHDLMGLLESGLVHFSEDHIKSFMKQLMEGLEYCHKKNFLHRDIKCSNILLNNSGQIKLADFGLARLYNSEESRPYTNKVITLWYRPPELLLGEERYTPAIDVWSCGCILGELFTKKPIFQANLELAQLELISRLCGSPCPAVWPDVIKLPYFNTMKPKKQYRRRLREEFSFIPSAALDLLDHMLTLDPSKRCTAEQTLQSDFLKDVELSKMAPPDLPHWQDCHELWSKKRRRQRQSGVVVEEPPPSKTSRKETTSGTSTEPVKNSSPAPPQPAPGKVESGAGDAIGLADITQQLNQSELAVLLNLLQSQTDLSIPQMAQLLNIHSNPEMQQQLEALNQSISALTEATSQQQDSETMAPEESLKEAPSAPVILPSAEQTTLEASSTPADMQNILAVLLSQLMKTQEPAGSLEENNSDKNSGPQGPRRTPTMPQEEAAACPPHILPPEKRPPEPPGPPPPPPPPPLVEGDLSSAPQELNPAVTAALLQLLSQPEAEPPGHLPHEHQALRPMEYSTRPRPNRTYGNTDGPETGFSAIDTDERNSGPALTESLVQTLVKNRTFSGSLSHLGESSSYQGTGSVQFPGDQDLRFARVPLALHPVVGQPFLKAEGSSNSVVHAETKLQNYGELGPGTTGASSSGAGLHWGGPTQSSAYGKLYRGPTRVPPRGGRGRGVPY
inactive: [1] 0.049 | [2] -0.001 | [3] -0.079 | [4] -0.077 | Nexturastat A 0.278 | vemurafenib -0.047 | [5] -0.002 | [6] 0.104 | givinostat 0.026 | barasertib -0.083 | [7] 0.147 | volasertib 0.237 | [8] 0.016 | epoxomicin -0.363 | [9] -0.005 | [10] 0.041 | [11] -0.027 | rosiglitazone -0.101 | [12] 0.392 | [13] -0.102

COQ7 (UniProt Q99807)
Sequence of UniProt Q99807 (Q99807 whole entry, looked up): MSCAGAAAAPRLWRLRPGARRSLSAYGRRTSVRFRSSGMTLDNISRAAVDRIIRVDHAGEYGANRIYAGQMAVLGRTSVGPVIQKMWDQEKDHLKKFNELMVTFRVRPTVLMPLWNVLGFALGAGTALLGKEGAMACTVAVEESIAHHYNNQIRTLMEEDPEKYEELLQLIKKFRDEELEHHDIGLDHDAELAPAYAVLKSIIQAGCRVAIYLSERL
inactive: [1] 0.028 | [2] 0.086 | [3] 0.02 | [4] 0.018 | Nexturastat A -0.068 | vemurafenib -0.002 | [5] -0.061 | [6] -0.034 | givinostat -0.091 | barasertib 0.023 | [7] -0.035 | volasertib -0.009 | [8] -0.01 | epoxomicin 0.013 | [9] -0.005 | [10] -0.041 | [11] -0.047 | rosiglitazone 0.038 | [12] 0.023 | [13] -0.05

CPQ (UniProt Q9Y646)
Sequence of UniProt Q9Y646 (Q9Y646 whole entry, looked up): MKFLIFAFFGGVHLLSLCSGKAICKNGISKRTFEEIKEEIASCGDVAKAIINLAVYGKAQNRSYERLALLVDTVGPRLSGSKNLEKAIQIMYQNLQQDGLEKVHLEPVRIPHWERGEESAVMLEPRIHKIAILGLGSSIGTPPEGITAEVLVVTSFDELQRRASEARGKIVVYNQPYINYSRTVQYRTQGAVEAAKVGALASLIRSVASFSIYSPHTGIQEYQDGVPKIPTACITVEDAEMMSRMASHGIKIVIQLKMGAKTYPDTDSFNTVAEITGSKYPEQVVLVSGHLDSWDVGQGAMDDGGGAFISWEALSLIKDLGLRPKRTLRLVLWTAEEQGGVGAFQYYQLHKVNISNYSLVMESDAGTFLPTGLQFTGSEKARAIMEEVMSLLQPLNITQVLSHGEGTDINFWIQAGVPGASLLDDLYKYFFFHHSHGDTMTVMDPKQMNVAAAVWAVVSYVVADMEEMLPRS
inactive: [1] 0.001 | [2] 0.025 | [3] -0.005 | [4] -0.005 | Nexturastat A -0.016 | vemurafenib 0.043 | [5] 0.006 | [6] 0.024 | givinostat 0.011 | barasertib -0.002 | [7] -0.144 | [8] -0.036 | epoxomicin 0.062 | [9] -0.011 | [10] -0.039 | [11] -0.021 | rosiglitazone -0.006 | [12] 0.032 | [13] -0.035
active: volasertib -0.27

CSNK2A1 (UniProt P68400)
Sequence of UniProt P68400 (P68400 whole entry, looked up): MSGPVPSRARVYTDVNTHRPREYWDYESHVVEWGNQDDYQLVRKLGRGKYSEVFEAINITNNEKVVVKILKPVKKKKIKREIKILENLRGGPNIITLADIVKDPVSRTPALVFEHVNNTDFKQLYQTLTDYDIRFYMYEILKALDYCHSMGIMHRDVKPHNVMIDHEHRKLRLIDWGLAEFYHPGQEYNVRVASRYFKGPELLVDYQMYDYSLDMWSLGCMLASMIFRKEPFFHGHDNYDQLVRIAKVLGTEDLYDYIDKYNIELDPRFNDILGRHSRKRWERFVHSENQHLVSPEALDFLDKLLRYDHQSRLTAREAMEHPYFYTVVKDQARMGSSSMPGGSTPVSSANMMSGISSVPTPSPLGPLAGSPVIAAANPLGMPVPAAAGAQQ
inactive: [1] -0.047 | [2] -0.004 | [3] -0.044 | [4] 0.025 | Nexturastat A 0.034 | vemurafenib 0.006 | [5] 0.008 | [6] -0.018 | givinostat -0.003 | barasertib -0.024 | [7] 0.007 | volasertib 0.04 | [8] 0.002 | epoxomicin -0.012 | [9] 0.003 | [10] -0.117 | [11] -0.007 | rosiglitazone 0.024 | [12] -0.04 | [13] -0.233

COPS3 (UniProt Q9UNS2)
inactive: [1] -0.008 | [2] -0.013 | [3] 0.009 | [4] 0.034 | Nexturastat A -0.02 | vemurafenib 0.004 | [5] 0.011 | [6] -0.044 | givinostat -0.056 | barasertib 0.016 | [7] 0.001 | volasertib -0.017 | [8] -0.001 | epoxomicin 0.054 | [9] 0 | [10] -0.014 | [11] -0.017 | rosiglitazone 0.007 | [12] -0.038 | [13] -0.03

CPSF1 (UniProt Q10570)
active: Nexturastat A 0.453
inactive: [1] -0.017 | [2] 0 | [3] -0.123 | [4] -0.083 | vemurafenib -0.115 | [5] 0.014 | [6] -0.005 | givinostat 0.058 | barasertib -0.024 | [7] 0.053 | volasertib -0.105 | [8] 0.031 | epoxomicin -0.038 | [9] -0.02 | [10] 0.026 | [11] -0.104 | rosiglitazone 0.011 | [12] 0.116 | [13] 0.165

CNOT1 (UniProt A5YKK6)
active: volasertib -0.312
inactive: [1] 0.016 | [2] -0.007 | [3] -0.027 | [4] 0.014 | Nexturastat A 0.062 | vemurafenib 0.044 | [5] 0.046 | [6] 0.013 | givinostat 0.044 | barasertib 0.044 | [7] -0.051 | [8] 0.056 | epoxomicin -0.028 | [9] -0.028 | [10] 0.028 | [11] 0.061 | rosiglitazone 0.013 | [12] 0.011 | [13] -0.082

CHAC2 (UniProt Q8WUX2)
Sequence of UniProt Q8WUX2 (Q8WUX2 whole entry, looked up): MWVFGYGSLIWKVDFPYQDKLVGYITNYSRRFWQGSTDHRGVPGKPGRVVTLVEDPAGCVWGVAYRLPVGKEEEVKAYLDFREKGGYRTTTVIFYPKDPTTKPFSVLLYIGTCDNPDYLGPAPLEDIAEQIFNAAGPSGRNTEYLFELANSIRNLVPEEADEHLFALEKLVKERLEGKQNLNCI
inactive: [1] -0.001 | [2] 0.025 | [3] 0.037 | [4] 0.015 | Nexturastat A -0.026 | vemurafenib 0.04 | [5] 0.031 | [6] -0.08 | givinostat 0.007 | barasertib 0.079 | volasertib -0.227 | [8] 0.035 | epoxomicin -0.025 | [9] 0.039 | [10] -0.03 | [11] 0.002 | rosiglitazone 0.028 | [12] -0.04 | [13] 0.041
active: [7] -0.343

CNDP2 (UniProt Q96KP4)
inactive: [1] 0.021 | [2] -0.013 | [3] 0.04 | [4] 0.043 | Nexturastat A -0.131 | vemurafenib 0.016 | [5] 0.003 | [6] -0.052 | givinostat -0.087 | barasertib -0.004 | [7] -0.037 | volasertib 0.014 | [8] -0.003 | epoxomicin -0.012 | [9] 0.014 | [10] -0.1 | [11] -0.002 | rosiglitazone 0.016 | [12] -0.103 | [13] -0.149

CNOT4 isoform 6 (UniProt O95628)
Sequence of UniProt O95628 (O95628 whole entry, looked up): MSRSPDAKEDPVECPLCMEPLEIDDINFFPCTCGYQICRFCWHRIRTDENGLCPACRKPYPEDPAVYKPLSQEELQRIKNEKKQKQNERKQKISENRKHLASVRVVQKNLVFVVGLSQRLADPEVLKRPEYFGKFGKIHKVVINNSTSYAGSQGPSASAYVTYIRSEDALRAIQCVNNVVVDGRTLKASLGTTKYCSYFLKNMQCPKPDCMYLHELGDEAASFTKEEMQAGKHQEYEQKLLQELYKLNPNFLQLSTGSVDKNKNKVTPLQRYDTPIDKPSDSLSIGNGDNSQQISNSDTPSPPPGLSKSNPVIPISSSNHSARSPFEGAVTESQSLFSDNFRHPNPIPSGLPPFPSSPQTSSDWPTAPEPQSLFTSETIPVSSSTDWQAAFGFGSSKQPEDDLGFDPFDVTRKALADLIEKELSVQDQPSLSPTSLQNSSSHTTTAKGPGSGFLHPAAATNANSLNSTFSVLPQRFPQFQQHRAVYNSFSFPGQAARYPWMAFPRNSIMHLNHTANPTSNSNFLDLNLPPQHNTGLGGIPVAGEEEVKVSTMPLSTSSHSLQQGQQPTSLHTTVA
inactive: [1] -0.056 | [2] -0.012 | [3] 0.005 | [4] 0.023 | Nexturastat A -0.122 | vemurafenib -0.014 | [5] -0.007 | [6] -0.069 | givinostat -0.064 | barasertib 0.007 | [7] -0.008 | volasertib -0.109 | [8] 0.031 | epoxomicin 0.006 | [9] 0.007 | [10] -0.056 | [11] 0.003 | rosiglitazone 0.036 | [12] 0.028 | [13] -0.095

CKB (UniProt P12277)
Sequence of UniProt P12277 (P12277 whole entry, looked up): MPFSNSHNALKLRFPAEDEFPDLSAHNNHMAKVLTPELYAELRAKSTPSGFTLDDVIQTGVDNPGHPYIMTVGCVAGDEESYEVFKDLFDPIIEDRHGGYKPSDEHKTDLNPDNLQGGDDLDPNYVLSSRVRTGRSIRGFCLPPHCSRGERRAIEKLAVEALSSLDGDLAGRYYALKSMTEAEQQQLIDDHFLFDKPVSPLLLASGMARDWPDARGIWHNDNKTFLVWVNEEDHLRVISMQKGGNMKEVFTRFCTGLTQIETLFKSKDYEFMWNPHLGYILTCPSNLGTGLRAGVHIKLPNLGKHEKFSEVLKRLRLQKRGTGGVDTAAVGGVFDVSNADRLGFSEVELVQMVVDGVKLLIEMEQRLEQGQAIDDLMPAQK
inactive: [1] 0.016 | [2] -0.006 | [3] -0.008 | [4] 0.016 | Nexturastat A -0.032 | vemurafenib 0 | [5] 0.015 | [6] -0.016 | givinostat -0.013 | barasertib -0.002 | [7] 0.002 | [8] 0.008 | epoxomicin 0.044 | [9] 0.01 | [10] -0.108 | [11] 0.009 | rosiglitazone 0.03 | [12] -0.111 | [13] -0.056
active: volasertib 0.265

CAMK2G isoform 6 (UniProt Q13555)
Sequence of UniProt Q13555 (Q13555 whole entry, looked up): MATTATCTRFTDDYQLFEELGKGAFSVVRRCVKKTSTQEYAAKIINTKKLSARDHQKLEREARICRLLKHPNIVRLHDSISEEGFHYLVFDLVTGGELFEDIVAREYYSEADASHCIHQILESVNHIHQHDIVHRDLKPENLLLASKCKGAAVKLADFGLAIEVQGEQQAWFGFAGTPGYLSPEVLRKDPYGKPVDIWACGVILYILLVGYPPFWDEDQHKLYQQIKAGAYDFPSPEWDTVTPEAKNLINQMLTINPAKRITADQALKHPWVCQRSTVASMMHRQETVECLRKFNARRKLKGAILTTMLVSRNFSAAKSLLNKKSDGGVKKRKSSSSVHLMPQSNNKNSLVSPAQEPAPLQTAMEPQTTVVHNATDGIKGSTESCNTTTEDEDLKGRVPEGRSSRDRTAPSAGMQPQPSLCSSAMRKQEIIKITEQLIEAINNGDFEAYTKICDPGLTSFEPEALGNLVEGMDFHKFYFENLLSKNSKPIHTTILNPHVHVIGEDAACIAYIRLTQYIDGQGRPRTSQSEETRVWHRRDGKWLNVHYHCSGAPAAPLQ
inactive: [1] 0.048 | [2] -0.055 | [3] 0.131 | [4] -0.011 | Nexturastat A 0.094 | vemurafenib -0.026 | [5] 0.11 | [6] 0.15 | givinostat 0.025 | barasertib 0.065 | [7] 0.095 | volasertib -0.15 | [8] 0.072 | epoxomicin -0.028 | [9] -0.063 | [10] 0.042 | [11] 0.035 | rosiglitazone -0.008 | [12] 0.064 | [13] -0.319
